Data published in ChEMBL document CHEMBL1961873, “Compounds: GSK PKIS; Assays: Nanosyn kinase panel” (2012).

Assays:
[1] = target: Fibroblast growth factor receptor 4 (Homo sapiens) (UniProt P22455); conditions: at 1 µM;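 also: reported figure is the averaged percent inhibition of FGFR4, from the GSK PKIS kinase screening panel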
[2] = target: Tyrosine-protein kinase Fgr (Homo sapiens) (UniProt P09769); conditions: at 0.1 µM
[3] = target: Tyrosine-protein kinase Fgr (Homo sapiens) (UniProt P09769); conditions: at 1 µM
[4] = target: Vascular endothelial growth factor receptor 1 (Homo sapiens) (UniProt P17948); conditions: at 0.1 µM
[5] = target: Vascular endothelial growth factor receptor 1 (Homo sapiens) (UniProt P17948); conditions: at 1 µM
[6] = target: Receptor-type tyrosine-protein kinase FLT3 (Homo sapiens) (UniProt P36888); conditions: at 0.1 µM
[7] = target: Receptor-type tyrosine-protein kinase FLT3 (Homo sapiens) (UniProt P36888); conditions: at 1 µM
[8] = tested on: T1, Receptor-type tyrosine-protein kinase FLT3 (Homo sapiens), P36888 [D835Y]; conditions: at 0.1 µM
T1 sequence (whole entry): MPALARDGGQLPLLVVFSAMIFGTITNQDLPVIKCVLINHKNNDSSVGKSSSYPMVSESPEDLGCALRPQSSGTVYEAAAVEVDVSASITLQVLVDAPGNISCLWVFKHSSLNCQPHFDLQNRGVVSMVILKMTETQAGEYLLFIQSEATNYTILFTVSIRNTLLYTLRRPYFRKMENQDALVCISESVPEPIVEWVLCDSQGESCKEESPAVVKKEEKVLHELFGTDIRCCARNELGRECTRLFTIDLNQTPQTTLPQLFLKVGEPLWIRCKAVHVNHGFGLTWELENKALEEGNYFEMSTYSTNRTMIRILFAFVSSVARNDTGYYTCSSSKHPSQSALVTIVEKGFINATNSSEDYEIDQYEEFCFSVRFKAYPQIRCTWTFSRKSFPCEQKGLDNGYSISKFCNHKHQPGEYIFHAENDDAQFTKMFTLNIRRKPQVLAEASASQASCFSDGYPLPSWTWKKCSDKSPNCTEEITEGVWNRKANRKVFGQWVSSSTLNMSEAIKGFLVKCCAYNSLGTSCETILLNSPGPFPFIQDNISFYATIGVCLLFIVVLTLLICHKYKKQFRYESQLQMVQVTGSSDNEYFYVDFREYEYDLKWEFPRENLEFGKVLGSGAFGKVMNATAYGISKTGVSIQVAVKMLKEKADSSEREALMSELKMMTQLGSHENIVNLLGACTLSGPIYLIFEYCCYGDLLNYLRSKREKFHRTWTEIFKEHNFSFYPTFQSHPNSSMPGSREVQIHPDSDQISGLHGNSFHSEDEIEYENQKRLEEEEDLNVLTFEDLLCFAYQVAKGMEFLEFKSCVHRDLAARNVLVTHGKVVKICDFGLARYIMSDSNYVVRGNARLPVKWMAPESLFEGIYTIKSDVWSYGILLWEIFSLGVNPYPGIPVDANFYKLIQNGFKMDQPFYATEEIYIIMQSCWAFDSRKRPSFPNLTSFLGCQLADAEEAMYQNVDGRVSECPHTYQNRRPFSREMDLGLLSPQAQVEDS

[9] = target: Non-receptor tyrosine-protein kinase TYK2 (Homo sapiens) (UniProt P29597); conditions: at 1 µM;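 also: values are mean percent inhibition of TYK2 kinase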
[10] = target: T2, Tyrosine-protein kinase receptor TYRO3 (Homo sapiens) (UniProt Q06418); conditions: at 0.1 µM
T2 sequence (whole entry): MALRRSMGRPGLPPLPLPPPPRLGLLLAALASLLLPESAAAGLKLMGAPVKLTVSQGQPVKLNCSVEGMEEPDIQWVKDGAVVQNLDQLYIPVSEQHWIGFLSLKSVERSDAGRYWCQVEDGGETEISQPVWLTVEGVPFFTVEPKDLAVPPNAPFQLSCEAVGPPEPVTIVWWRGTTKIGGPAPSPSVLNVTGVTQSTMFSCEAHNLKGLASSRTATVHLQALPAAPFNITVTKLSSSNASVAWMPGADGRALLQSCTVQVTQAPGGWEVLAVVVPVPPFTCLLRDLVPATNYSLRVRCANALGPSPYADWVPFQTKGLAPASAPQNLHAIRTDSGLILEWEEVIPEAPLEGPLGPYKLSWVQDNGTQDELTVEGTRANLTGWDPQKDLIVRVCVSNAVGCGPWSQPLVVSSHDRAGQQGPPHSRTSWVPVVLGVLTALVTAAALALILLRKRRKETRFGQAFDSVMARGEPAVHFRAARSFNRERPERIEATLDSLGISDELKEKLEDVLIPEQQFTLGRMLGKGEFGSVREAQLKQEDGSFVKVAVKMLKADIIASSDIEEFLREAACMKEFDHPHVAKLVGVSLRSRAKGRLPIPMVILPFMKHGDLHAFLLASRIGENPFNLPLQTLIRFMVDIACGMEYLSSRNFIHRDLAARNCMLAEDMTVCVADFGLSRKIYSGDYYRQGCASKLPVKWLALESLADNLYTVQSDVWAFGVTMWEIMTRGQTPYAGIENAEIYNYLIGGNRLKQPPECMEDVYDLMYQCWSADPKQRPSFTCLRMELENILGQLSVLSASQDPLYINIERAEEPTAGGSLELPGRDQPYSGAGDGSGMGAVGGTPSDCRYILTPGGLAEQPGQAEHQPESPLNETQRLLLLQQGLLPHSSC

[11] = target: T2, Tyrosine-protein kinase receptor TYRO3 (Homo sapiens); conditions: at 1 µM
[12] = target: Tyrosine-protein kinase Yes (Homo sapiens) (UniProt P07947); conditions: at 0.1 µM
[13] = target: Tyrosine-protein kinase Yes (Homo sapiens) (UniProt P07947); conditions: at 1 µM
[14] = target: T3, Tyrosine-protein kinase ZAP-70 (Homo sapiens) (UniProt P43403); conditions: at 0.1 µM
T3 sequence (whole entry): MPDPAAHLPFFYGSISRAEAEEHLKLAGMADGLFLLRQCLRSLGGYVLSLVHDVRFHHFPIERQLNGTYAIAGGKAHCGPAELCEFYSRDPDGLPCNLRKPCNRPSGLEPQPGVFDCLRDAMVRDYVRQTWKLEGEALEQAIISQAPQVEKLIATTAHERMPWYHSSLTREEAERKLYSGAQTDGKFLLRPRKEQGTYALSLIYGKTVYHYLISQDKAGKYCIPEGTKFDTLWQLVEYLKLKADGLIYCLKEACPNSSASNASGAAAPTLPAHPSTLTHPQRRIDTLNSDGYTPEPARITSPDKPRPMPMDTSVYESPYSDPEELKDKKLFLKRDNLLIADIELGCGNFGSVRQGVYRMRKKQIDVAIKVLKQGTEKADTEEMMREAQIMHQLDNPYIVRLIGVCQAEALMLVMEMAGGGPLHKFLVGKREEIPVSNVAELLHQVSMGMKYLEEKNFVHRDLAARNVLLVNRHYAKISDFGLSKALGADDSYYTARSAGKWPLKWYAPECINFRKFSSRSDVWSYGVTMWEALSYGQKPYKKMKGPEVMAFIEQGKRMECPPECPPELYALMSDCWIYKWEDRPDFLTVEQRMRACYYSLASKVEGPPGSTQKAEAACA

[15] = target: T3, Tyrosine-protein kinase ZAP-70 (Homo sapiens); conditions: at 1 µM
[16] = target: Serine/threonine-protein kinase B-raf (Homo sapiens) (UniProt P15056); conditions: at 0.1 µM
[17] = target: Serine/threonine-protein kinase B-raf (Homo sapiens) (UniProt P15056); conditions: at 1 µM
[18] = tested on: Serine/threonine-protein kinase B-raf (Homo sapiens), P15056 [V600E]; conditions: at 0.1 µM
[19] = tested on: Serine/threonine-protein kinase B-raf (Homo sapiens), P15056 [V600E]; conditions: at 1 µM
[20] = target: RAF proto-oncogene serine/threonine-protein kinase (Homo sapiens) (UniProt P04049); conditions: at 0.1 µM;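 also: values are mean CRAF kinase inhibition from profiling of the GSK Published Kinase Inhibitor Set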
Sequence of RAF proto-oncogene serine/threonine-protein kinase (Homo sapiens) (P04049 whole entry): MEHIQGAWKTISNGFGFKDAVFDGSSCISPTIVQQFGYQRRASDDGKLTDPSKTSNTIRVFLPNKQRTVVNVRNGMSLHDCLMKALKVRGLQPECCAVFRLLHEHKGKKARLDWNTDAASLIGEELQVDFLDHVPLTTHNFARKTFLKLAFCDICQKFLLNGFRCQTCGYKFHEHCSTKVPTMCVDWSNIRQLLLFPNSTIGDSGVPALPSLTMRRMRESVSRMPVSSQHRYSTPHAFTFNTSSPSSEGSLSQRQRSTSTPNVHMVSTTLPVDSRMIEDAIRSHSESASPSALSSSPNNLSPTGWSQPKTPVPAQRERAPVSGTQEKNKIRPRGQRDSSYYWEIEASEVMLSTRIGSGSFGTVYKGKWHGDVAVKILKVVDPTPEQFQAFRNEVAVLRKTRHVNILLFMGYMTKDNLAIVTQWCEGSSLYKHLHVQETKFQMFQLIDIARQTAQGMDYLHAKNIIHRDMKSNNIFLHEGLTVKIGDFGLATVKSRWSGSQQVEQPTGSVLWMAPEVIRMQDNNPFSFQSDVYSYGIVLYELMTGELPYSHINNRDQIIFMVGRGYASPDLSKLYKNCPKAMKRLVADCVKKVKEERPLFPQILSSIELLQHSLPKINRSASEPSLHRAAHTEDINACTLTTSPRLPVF

Sequence of Serine/threonine-protein kinase B-raf (Homo sapiens), P15056 [V600E] (P15056 whole entry V600E): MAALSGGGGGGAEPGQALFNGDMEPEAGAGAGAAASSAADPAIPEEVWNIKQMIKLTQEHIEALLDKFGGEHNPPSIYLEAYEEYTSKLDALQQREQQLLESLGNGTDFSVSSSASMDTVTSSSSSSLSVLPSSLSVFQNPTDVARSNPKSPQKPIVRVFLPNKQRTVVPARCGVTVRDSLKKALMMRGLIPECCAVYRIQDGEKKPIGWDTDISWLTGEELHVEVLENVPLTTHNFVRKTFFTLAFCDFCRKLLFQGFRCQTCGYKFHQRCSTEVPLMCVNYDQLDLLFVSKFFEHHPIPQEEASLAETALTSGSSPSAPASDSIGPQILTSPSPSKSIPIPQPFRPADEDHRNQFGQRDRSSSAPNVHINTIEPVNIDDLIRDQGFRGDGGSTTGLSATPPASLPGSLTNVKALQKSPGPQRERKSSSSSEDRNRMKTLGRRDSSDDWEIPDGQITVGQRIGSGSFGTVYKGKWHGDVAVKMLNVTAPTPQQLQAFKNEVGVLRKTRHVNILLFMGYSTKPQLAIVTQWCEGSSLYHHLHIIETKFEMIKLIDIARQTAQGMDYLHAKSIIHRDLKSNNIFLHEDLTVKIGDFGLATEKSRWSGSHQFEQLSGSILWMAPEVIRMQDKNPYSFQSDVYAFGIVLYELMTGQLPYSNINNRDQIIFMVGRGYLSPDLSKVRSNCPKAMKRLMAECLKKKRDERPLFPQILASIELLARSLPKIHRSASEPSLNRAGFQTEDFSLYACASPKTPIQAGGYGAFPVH
Sequence of Serine/threonine-protein kinase B-raf (Homo sapiens) (P15056 whole entry): as the sequence (P15056 whole entry V600E) above, with E600V counted along it
Sequence of Non-receptor tyrosine-protein kinase TYK2 (Homo sapiens) (P29597 whole entry): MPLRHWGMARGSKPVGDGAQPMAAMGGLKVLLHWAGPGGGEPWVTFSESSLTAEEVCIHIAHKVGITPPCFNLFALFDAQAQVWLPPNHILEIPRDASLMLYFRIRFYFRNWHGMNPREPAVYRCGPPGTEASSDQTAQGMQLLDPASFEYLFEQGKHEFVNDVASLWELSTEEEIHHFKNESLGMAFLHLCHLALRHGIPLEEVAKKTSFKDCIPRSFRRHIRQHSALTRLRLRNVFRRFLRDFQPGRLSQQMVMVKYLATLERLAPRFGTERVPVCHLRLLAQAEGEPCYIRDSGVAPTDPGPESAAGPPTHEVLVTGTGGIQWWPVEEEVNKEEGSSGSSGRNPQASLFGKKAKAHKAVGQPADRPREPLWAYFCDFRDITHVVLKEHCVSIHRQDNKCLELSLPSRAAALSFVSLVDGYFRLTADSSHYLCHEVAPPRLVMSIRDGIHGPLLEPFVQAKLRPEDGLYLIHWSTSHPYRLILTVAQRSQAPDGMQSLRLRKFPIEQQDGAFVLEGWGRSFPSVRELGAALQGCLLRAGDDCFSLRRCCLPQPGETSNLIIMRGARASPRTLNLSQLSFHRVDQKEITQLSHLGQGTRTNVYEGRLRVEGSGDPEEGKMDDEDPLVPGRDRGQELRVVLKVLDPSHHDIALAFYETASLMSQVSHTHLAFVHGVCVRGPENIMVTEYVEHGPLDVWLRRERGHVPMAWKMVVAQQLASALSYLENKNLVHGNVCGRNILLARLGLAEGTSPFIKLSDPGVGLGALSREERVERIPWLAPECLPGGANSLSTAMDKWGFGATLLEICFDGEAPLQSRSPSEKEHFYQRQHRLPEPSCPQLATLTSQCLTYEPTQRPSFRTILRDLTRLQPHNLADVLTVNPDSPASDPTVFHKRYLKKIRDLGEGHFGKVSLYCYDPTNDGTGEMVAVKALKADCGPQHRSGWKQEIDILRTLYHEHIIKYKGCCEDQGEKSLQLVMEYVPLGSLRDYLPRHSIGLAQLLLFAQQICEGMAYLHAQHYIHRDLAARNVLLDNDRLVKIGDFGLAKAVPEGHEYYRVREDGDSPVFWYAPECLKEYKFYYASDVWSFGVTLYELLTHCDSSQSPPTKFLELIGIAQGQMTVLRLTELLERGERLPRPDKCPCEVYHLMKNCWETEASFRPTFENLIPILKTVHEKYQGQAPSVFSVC
Sequence of Fibroblast growth factor receptor 4 (Homo sapiens) (P22455 22-802 limits assumed): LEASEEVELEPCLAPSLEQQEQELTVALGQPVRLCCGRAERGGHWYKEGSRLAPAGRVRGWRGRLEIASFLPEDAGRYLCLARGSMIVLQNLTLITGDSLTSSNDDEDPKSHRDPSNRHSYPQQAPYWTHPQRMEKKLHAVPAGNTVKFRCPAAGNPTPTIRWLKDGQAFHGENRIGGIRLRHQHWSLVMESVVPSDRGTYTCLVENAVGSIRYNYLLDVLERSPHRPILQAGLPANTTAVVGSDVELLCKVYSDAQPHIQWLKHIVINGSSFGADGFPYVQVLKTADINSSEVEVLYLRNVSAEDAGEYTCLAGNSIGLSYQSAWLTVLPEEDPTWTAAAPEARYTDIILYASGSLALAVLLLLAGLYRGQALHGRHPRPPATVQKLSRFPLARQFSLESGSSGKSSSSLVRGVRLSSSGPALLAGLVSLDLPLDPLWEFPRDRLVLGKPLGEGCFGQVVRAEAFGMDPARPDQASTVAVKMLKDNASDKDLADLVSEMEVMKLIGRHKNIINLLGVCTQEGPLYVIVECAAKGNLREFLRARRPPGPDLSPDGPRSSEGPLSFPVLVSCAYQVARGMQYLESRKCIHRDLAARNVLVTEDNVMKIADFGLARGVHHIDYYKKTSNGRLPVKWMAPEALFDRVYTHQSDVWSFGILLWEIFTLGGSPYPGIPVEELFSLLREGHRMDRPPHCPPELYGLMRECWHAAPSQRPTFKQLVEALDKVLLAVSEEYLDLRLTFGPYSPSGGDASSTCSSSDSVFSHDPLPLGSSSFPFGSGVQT
Sequence of Vascular endothelial growth factor receptor 1 (Homo sapiens) (P17948 whole entry): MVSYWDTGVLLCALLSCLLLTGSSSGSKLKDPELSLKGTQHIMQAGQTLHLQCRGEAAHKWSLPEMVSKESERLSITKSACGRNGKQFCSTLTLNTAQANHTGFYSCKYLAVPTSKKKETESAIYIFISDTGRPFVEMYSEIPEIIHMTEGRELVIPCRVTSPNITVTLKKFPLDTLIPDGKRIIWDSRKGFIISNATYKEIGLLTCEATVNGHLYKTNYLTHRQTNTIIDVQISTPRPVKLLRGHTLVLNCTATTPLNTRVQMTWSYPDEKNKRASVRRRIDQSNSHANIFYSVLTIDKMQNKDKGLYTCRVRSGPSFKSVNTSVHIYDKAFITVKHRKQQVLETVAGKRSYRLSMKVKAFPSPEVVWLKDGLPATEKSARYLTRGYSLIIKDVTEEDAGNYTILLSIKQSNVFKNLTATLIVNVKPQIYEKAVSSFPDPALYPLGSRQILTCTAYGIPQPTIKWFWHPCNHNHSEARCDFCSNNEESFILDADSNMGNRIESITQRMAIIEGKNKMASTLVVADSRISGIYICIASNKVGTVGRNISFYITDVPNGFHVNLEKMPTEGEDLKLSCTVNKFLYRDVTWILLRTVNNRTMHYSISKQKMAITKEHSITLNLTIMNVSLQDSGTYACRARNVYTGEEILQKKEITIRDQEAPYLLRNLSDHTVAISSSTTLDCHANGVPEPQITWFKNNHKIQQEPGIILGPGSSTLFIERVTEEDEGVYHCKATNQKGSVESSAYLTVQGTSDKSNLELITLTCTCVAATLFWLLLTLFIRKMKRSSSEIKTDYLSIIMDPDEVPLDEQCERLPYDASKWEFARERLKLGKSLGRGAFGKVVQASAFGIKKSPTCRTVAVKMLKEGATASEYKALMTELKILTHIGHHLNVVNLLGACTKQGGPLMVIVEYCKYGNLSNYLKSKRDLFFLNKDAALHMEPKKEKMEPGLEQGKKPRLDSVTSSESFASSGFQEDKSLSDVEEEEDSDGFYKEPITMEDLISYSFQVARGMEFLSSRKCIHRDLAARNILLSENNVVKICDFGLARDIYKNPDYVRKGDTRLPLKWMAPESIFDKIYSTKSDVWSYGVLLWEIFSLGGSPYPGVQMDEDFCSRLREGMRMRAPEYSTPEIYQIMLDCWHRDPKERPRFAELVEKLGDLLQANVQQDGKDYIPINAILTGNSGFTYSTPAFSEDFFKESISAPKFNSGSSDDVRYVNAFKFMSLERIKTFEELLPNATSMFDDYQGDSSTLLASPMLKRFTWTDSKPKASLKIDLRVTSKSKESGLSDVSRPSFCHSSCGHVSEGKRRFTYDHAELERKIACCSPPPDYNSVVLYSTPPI

SMILES	inhibition [1]	inhibition [2]	inhibition [3]	inhibition [4]	inhibition [5]	inhibition [6]	inhibition [7]	inhibition [8]	inhibition [9]	inhibition [10]	inhibition [11]	inhibition [12]	inhibition [13]	inhibition [14]	inhibition [15]	inhibition [16]	inhibition [17]	inhibition [18]	inhibition [19]	inhibition [20]
Cc1nnc(-c2ccc(C)c(-c3ccc(C(=O)Nc4cccc(C#N)c4)cc3)c2)o1	0.88%	4.67%	5.11%	-0.39%	1.58%	-0.61%	1.58%	0.86%	-1.12%	1.94%	1.98%	1.42%	5.81%	2.77%	3.12%	3.86%	3.97%	3.34%	3.85%	-4.37%
Fc1cccc(COc2ccc(Nc3ncnc4cc(-c5ccc[nH]5)sc34)cc2Cl)c1	-3.31%	3.74%	11%	-0.98%	1.18%	-0.44%	2.33%	2.49%	0.5%	2.87%	3.81%	2.17%	9.41%	-0.46%	-0.93%	3.64%	2.48%	3.55%	2.69%	5.88%
CCn1c(-c2nonc2N)nc2cncc(C(=O)N3CCNCC3)c21	2.67%	1.29%	2.57%	0.7%	2.54%	5.99%	4.6%	-1.23%	-2.3%	1.84%	2.14%	2.93%	3.85%	2.85%	4.99%	9.15%	11.5%	6.08%	5.58%	4.15%
CC(C)=Cc1cccc2c1/C(=N/Nc1ccc(S(N)(=O)=O)cc1)C(=O)N2	1.59%	5.76%	25.3%	1.39%	13.9%	6.79%	48.9%	15.6%	20.7%	2.83%	9.24%	2.28%	18%	4.6%	4.98%	0.07%	2.13%	0.1%	2.83%	3.26%
COc1ccc(COc2ccc(Cc3cnc(N)nc3N)cc2OC)cc1	3.16%	-0.01%	4.25%	1.03%	2.11%	-1.11%	1.13%	-4.6%	0.26%	0.79%	0.77%	-0.39%	-3.3%	3.08%	4.05%	-1.31%	-0.42%	-1.07%	0.7%	1.84%
Fc1cccc(COc2ccc(Nc3ncnc4sc(-c5cccs5)cc34)cc2Cl)c1	3.41%	1.43%	3.69%	-0.58%	3.56%	0.38%	3.27%	-2.12%	1.15%	0.54%	1.15%	0.57%	1.28%	-1.83%	1.54%	1.35%	2.73%	1.62%	1.65%	1.45%
NC(=O)c1cccc(Nc2nccc(Nc3cccc4[nH]ncc34)n2)c1	6.94%	53.6%	76.7%	2.24%	29.2%	6.63%	48%	10.4%	39.1%	9.98%	54.4%	32%	82.5%	-2.28%	4.64%	-3.03%	4.38%	-3.72%	3.75%	-3.86%
COc1ccc(-c2nn3ncccc3c2-c2ccnc(Nc3ccc(Cl)c(C(F)(F)F)c3)n2)cc1	0.98%	5.75%	16.9%	-1.35%	1.63%	-0.69%	1.14%	-1.91%	1.02%	0.79%	3.05%	7.39%	46.2%	0.91%	-1.1%	3.94%	4.03%	3.98%	3.99%	-1.5%
CC(=O)Nc1cccc(C#Cc2cncnc2Nc2ccc(OCc3cccc(F)c3)c(Cl)c2)n1	0.7%	4.5%	3.79%	-1.03%	-0.69%	-2.34%	-0.61%	1.25%	2.39%	0.18%	1.63%	4.46%	10.7%	2.6%	-0.49%	-1.65%	-3.08%	-2.42%	-2.04%	0.47%
CS(=O)(=O)CCNCc1nc(-c2ccc3ncnc(Nc4ccc(F)c(Cl)c4)c3c2)cs1	-0.36%	5.78%	10.6%	1.98%	-0.42%	-0.6%	0.63%	2.29%	-3.18%	0.5%	3.05%	-0.53%	9.54%	-0.36%	-0.71%	1.66%	3.47%	1.41%	3.88%	-0.76%
COc1cc2ncn(-c3cc(OCc4ccccc4C(F)(F)F)c(C(N)=O)s3)c2cc1OC	-1.16%	4.79%	14.6%	1.92%	9.39%	0.06%	9.95%	9.27%	-6.76%	3.15%	10.3%	1.77%	7.91%	-2.01%	-1.32%	5.82%	4.85%	3.47%	3.52%	1.99%
CNC(=O)c1cncc(/C=C/c2c(Cl)cccc2Cl)c1	1.17%	3.11%	21.3%	0.03%	4.61%	-0.33%	2.17%	-3.3%	-3.44%	1.91%	4.06%	3.3%	17.2%	0.11%	1.58%	6.39%	10.5%	3.03%	4.23%	5.08%
Cc1cccc(-c2n[nH]cc2-c2ccc3ncccc3n2)n1	1.18%	2.06%	4.41%	3.33%	29.2%	-1.33%	-0.33%	-5.04%	0.67%	0.27%	1.88%	1.95%	9.98%	3.21%	1.47%	1.47%	1.32%	0.26%	1.23%	-0.77%
Cn1cc(C=C2C(=O)Nc3cccnc32)c2ccccc21	14.1%	7.5%	44%	1.42%	13.1%	20.3%	66.2%	32.7%	0.73%	2.36%	13.2%	5.4%	45.1%	1.96%	11.5%	3.28%	6.52%	2.79%	5.11%	-3.3%
